Reference: the supplement of paper PMC11482750
± gives the standard deviation of the averaged measurements.

Compound: CCC1CCC(=O)O1 [γ-hexalactone]
Assay: control-subtracted net OSN firing rate; higher = stronger neuronal activation
Conditions: odorant dilution (vol/vol): 1/100
Experimental: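 Single sensillum recordings from olfactory sensory neurons. The neurons sit in the maxillary palp or antennal sensilla of D. melanogaster (wild type, mutants, or at1 empty-neuron lines expressing Or42a homologs or the A181D S307P mutant) and of four Scaptomyza species. Each odorant was given as a 1 s pulse from 20 µl loaded on filter paper at 1:100 vol/vol, diluted in mineral oil (γ-hexalactone in DMSO). Spikes were counted in a 0.5 s window starting 0.2 s after onset, background was subtracted, the count was doubled, and the mean solvent-control response was subtracted.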

| Target | control-subtracted net OSN firing rate [spikes/s] |
| --- | --- |
| Or67dGal4, UAS-Spal Or42a at1 | 95.8 ± 46 |
| Canton-S ab6a | 3.33 ± 7 |
| Canton-S pb3b | -2 ± 8.5 |
| Canton-S ab3a | 1.82 ± 8.3 |
| Canton-S ab1a | 0.25 ± 12 |
| Canton-S ab10a | -0.4 ± 7.9 |
| Or67dGal4, UAS-Sfla Or42a3 at1 | 38.3 ± 15 |
| Canton-S pb1a | 167 ± 28 |
| Canton-S pb3a | -1.14 ± 8.2 |
| Canton-S ai3b | -2.5 ± 6.8 |
| Canton-S ai3a | -1.5 ± 3.4 |
| Canton-S ab9b | -2.67 ± 12 |
| Or67dGal4; UAS-A181D S301P at1 | 42.6 ± 20 |
| Canton-S ab8a | 3.2 ± 11 |
| Canton-S ab3b | -0.909 ± 7.1 |
| Canton-S at4a | -3 ± 3.5 |
| Canton-S ab4a | 2 ± 2 |
| Canton-S ab5b | 1.6 ± 5.2 |
| Canton-S ab10b | -0.2 ± 5.2 |
| Or67dGal4; UAS-SflaOr42a3 at1 | 48.8 ± 19 |

| Target | control-subtracted net OSN firing rate [spikes/s] |
| --- | --- |
| Canton-S ab9a | 2.67 ± 7.6 |
| Canton-S ab8b | 10 ± 5.8 |
| Canton-S ab1b | 2.5 ± 8.5 |
| Or67dGal4, UAS-Dmel Or42a at1 | 79 ± 40 |
| Or67dGal4, UAS-Sfla Or42a4 at1 | 6 ± 9.1 |
| Canton-S ab2b | 6.86 ± 9.2 |
| Canton-S ai3c | 0.5 ± 4.4 |
| Canton-S ab4b | -4 ± 5.3 |
| Canton-S at4c | -6 ± 5.2 |
| Canton-S pb2a | -7.5 ± 12 |
| Canton-S ab6b | 4.22 ± 12 |
| Canton-S ai2b | 10 ± 6.9 |
| Canton-S pb1b | -7.71 ± 12 |
| Or67dGal4, UAS-Sfla A181D S307P/+ at1 | 16.8 ± 14 |
| Canton-S ai2a | -2 ± 5.3 |
| Canton-S ab7b | -2 ± 3.3 |
| Canton-S at4b | -2 ± 13 |
| Canton-S ab1d | 1.5 ± 5.5 |
| Canton-S ab7a | -7.5 ± 11 |
| Canton-S pb2b | -2.5 ± 3.8 |
